In PubChem BioAssay (Tox21):
Several values for one entry are separate records, joined by “and”; a condition that tells them apart may be missing. Equal values may be shown once. Results filed as inconclusive are left out. Some compounds were tested as several samples or in several runs, with calls that do not always agree. Activity calls are given as the source filed them. Unless noted, the call rests on the fitted dose curve; in most records, active means well fitted curve in the direction sought with a large enough effect in the repeat runs; inconclusive means weak or mixed curves; inactive means no such curve, though single readings can be large; an effect the other way counts as inactive or inconclusive.

Experiments:
[1] = qHTS assay to identify aromatase inhibitors - cell viability counter screen (AID 743084);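 further: cells stimulated with testosterone during compound exposure; nearly all actives have a fitted effect of over 55% in size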; further: potency means the concentration at half of the fitted maximal effect
[2] = target: Aryl hydrocarbon receptor (Homo sapiens) (UniProt P35869); experiment: qHTS assay to identify small molecule that activate the aryl hydrocarbon receptor (AhR) signaling pathway (AID 743085);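 further: HG2L7.5c1 human HepG2 liver cells with stably integrated DRE-driven firefly reporter; series mostly up to about 70 µM; nearly all actives have a fitted effect of over 15% in size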
Summary of the method: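 Measured in HG2L7.5c1 cells: CellTiter-Fluor signal (30 min incubation, 37C) for viability, then luciferase luminescence (30 min, room temperature). Compound contact time was 24 h at 37C, following a 5 h pre-incubation.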

[3] = qHTS assay to identify small molecule that activate the aryl hydrocarbon receptor (AhR) signaling pathway - cell viability counter screen (AID 743086); further: nearly all actives have a fitted effect of over 45% in size; further: potency means the concentration at half of the fitted maximal effect;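 on viability change, negative = cytotoxic: HepG2 liver cells carrying the AhR DRE luciferase reporter; series mostly up to about 70 µM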
Summary of the method: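 HepG2-AhR-luc (HG2L7.5c1) cells, 4000/well, treated 24 h at 37 C with compound; viability measured as CellTiter-Fluor fluorescence after 30 min in the same wells as the luciferase read.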

[4] = target: Peroxisome proliferator-activated receptor gamma (Homo sapiens) (UniProt P37231); experiment: qHTS assay to identify small molecule agonists of the peroxisome proliferator-activated receptor gamma (PPARg) signaling pathway (AID 743094; active means well fitted activation curve with a large enough effect in the signal ratio in the repeat runs, not every such curve was filed as active; the % refers to the signal ratio)
Summary of the method: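 Cell-based bla reporter, HEK293H background, PPARg-driven UAS. Pre-incubation 5 h, 37C, 5% CO2. Compound 17 h, 37C. Substrate 1 h RT; fluorescence.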

[5] = target: Peroxisome proliferator-activated receptor gamma (Homo sapiens) (UniProt P37231); experiment: qHTS assay to identify small molecule antagonists of the peroxisome proliferator-activated receptor gamma (PPARg) signaling pathway (AID 743191; calls by dose curve; further: series mostly up to about 63 µM; nearly all actives have a fitted effect of over 30% in size)
Summary of the method: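 GeneBLAzer PPARg UAS-bla HEK293H cells, 5 h post-plating, exposed to compounds 17 h at 37C. LiveBLAzer B/G FRET substrate added for 1 h at room temperature; beta-lactamase reporter read by fluorescence intensity.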

[6] = qHTS assay to identify small molecule antagonists of the peroxisome proliferator-activated receptor gamma (PPARg) signaling pathway - cell viability counter screen (AID 743194); further: nearly all actives have a fitted effect of over 55% in size; further: potency means the concentration at half of the fitted maximal effect
Summary of the method: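 Cytotoxicity counter screen in PPARg-bla HEK293H cells, same wells as reporter assay. Compounds plus 50 nM rosiglitazone (final) for 17 h at 37 C, then viability read by CellTiter-Glo luminescence.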

[7] = qHTS assay for small molecule agonists of the antioxidant response element (ARE) signaling pathway (AID 743202; active means well fitted activation curve with a large enough effect in the signal ratio in the repeat runs, not every such curve was filed as active; the % refers to the signal ratio; further: potency means the concentration at half of the fitted maximal effect)
Summary of the method: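 HepG2 ARE-bla cells; 16 h treatment at 37 C; FRET-based beta-lactamase fluorescence read after 2 h substrate incubation at room temperature.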

[8] = qHTS assay for small molecule agonists of the antioxidant response element (ARE) signaling pathway - cell viability counter screen (AID 743203; calls by dose curve; further: nearly all actives have a fitted effect of over 55% in size; further: potency means the concentration at half of the fitted maximal effect)
Summary of the method: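 Measured in the same wells as the beta-lactamase ARE reporter, this read-out is CellTiter-Glo luminescence from HepG2 ARE-bla cells given compounds for 16 hrs.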

[9] = qHTS assay for small molecule activators of the heat shock response signaling pathway - cell viability counter screen (AID 743209); further: nearly all actives have a fitted effect of over 50% in size; further: potency means the concentration at half of the fitted maximal effect
Summary of the method: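 Same-well multiplex: after 2.5 h room-temperature incubation with LiveBLAzer B/G substrate and fluorescence reading, CellTiter-Glo reagent was added to HSE-bla HeLa cells that had received compound for 5 h at 37 C; luminescence read after 30 min.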

[10] = qHTS assay for small molecule activators of the heat shock response signaling pathway (AID 743210; active means well fitted activation curve with a large enough effect in the signal ratio in the repeat runs, with a control signal flat, not every such curve was filed as active; the % refers to the signal ratio;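 further: HeLa cells with beta-lactamase reporter driven by heat shock elements; series mostly up to about 63 µM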)
Summary of the method: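 Following overnight attachment, HSE-bla HeLa cells received test compounds for 5 h at 37 C; beta-lactamase activity was then detected via FRET substrate fluorescence.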
On the % scale 0 is the no-effect control and ±100 the full control effect.

Sequence of Peroxisome proliferator-activated receptor gamma (Homo sapiens) (P37231 whole entry, looked up): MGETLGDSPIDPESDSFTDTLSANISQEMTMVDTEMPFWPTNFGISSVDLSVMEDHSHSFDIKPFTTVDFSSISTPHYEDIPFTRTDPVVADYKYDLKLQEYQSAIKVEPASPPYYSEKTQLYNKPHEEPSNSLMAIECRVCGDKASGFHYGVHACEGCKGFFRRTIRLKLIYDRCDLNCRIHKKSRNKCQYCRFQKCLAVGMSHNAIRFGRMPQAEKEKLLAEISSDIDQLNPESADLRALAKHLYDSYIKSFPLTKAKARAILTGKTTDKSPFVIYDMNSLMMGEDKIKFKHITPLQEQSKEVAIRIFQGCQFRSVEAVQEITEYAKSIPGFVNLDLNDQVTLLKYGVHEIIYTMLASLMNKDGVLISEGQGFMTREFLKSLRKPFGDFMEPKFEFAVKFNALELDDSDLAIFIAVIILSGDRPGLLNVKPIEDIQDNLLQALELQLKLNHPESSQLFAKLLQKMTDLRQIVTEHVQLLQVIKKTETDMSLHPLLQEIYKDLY
Sequence of Aryl hydrocarbon receptor (Homo sapiens) (P35869 whole entry, looked up): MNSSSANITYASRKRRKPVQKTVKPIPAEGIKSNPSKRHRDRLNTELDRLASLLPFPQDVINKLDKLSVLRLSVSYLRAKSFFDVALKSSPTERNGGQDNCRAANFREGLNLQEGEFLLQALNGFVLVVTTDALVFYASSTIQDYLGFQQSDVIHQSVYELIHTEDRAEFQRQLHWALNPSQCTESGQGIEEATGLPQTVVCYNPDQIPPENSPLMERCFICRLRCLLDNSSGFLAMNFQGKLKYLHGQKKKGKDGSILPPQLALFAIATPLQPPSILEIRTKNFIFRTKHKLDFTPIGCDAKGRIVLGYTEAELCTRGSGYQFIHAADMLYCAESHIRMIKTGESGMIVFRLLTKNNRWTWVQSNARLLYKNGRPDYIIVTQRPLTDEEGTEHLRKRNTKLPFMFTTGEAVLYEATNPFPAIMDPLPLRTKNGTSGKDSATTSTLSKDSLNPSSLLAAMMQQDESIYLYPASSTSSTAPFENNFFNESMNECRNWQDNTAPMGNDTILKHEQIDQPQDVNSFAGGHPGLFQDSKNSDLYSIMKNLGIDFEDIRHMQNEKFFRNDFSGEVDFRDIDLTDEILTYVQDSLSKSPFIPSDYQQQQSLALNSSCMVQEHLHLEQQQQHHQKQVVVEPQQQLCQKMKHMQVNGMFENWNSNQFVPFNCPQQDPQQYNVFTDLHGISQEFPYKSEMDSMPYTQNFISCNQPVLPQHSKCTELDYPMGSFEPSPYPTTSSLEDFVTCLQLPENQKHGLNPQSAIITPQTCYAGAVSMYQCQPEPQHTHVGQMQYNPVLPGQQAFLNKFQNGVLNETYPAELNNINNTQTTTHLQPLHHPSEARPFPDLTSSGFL

CC(=O)CC(=O)Nc1ccc(S(=O)(=O)O)cc1
inactive: Potency [1] | Potency [2] | Potency [3] | Potency [4] | Potency [5] | Potency [6] | Potency [7] | Potency [8] | Potency [9] | Potency [10]

O=C(O)O
inactive: activity change, negative = cytotoxicity [1] -13.2% [at 8.47 µM] | activation [2] -1.17% [at 8.47 µM] | viability change, negative = cytotoxic [3] -24.2% [at 8.47 µM] | activation [4] -5.02% [at 7.08 µM] | ratio activity, negative = inhibition [5] -1.11% [at 5.95 µM] | activity change, negative = cytotoxicity [6] 0.913% [at 5.95 µM] | activation [7] -11.2% [at 8.36 µM] | viability change, negative = cytotoxic [8] 6.5% [at 8.36 µM]

C1CCC(SSC2CCCCC2)CC1
inactive: Potency [1] | Potency [2] | Potency [3] | Potency [4] | Potency [5] | Potency [6] | Potency [8] | Potency [9] | Potency [10]

OC/C=C/CO
inactive: Potency [1] | Potency [2] | Potency [3] | Potency [4] | Potency [5] | Potency [6] | Potency [8] | Potency [9] | Potency [10]
active: Potency [7] 21.6 µM

O=C(O)[C@H](O)[C@@H](O)[C@H](O[C@@H]1O[C@H](CO)[C@H](O)[C@H](O)[C@H]1O)[C@H](O)CO
inactive: Potency [1] | Potency [2] | Potency [3] | Potency [4] | Potency [5] | Potency [6] | Potency [7] | Potency [8] | Potency [9] | Potency [10]

O=C(O)c1cccc(C(F)(F)F)c1
inactive: Potency [1] | Potency [2] | Potency [3] | Potency [4] | Potency [5] | Potency [6] | Potency [7] | Potency [8] | Potency [9] | Potency [10]

CC(C)CCCCCOC(=O)CCS
inactive: Potency [1] | Potency [2] | Potency [3] | Potency [4] | Potency [5] | Potency [6] | Potency [9] | Potency [10]

CCC(C)n1ncn(-c2ccc(N3CCN(c4ccc(OC[C@H]5CO[C@](Cn6cncn6)(c6ccc(Cl)cc6Cl)O5)cc4)CC3)cc2)c1=O (stereo partly drawn)
inactive: Potency [1] | Potency [2] | Potency [3] | Potency [4] | Potency [5] | Potency [6] | Potency [8] | Potency [9]

O=C(O)c1ccc2cc(C(=O)O)ccc2c1
inactive: Potency [1] | Potency [2] | Potency [3] | Potency [4] | Potency [5] | Potency [6] | Potency [7] | Potency [8] | Potency [9] | Potency [10]

OCC(F)(F)F
inactive: Potency [1] | Potency [2] | Potency [3] | Potency [4] | Potency [5] | Potency [6] | Potency [7] | Potency [8] | Potency [9] | Potency [10]

CCN(CCN)c1cccc(C)c1
inactive: Potency [1] | Potency [2] | Potency [3] | Potency [4] | Potency [5] | Potency [6] | Potency [7] | Potency [8] | Potency [9]

O[C@@H]([C@H](O)[C@H](O)CBr)[C@H](O)CBr
inactive: Potency [1] | Potency [2] | Potency [3] | Potency [4] | Potency [5] | Potency [6] | Potency [7] | Potency [8] | Potency [9] | Potency [10]

OC1CCCc2ccccc21 (stereo not drawn)
inactive: Potency [1] | Potency [2] | Potency [3] | Potency [4] | Potency [5] | Potency [6] | Potency [7] | Potency [8] | Potency [9] | Potency [10]

CCCCCCOC(=O)C(C)CC (stereo not drawn)
inactive: Potency [1] | Potency [2] | Potency [3] | Potency [4] | Potency [5] | Potency [6] | Potency [8] | Potency [10]

CCCCOC(=O)CO
inactive: Potency [1] | Potency [2] | Potency [3] | Potency [4] | Potency [5] | Potency [6] | Potency [7] | Potency [8] | Potency [9] | Potency [10]

O=C1CCc2cc(OCCCCc3nnnn3C3CCCCC3)ccc2N1
inactive: Potency [1] | Potency [2] | Potency [3] | Potency [4] | Potency [5] | Potency [6] | Potency [8] | Potency [10]

CCCCC/C=C\C/C=C\CCCCCCCC(=O)O
inactive: Potency [1] | Potency [2] | Potency [3] | Potency [4] | Potency [6] | Potency [8]
active: Potency [7] 61.1 µM | Potency [9] 42.9 µM

Cc1ccc(C(=O)O)cc1
inactive: Potency [1] | Potency [2] | Potency [3] | Potency [4] | Potency [6] | Potency [7] | Potency [8] | Potency [9] | Potency [10]

CCc1cccc(CC)c1NC(=O)CN(CC(=O)O)CC(=O)O
inactive: Potency [1] | Potency [2] | Potency [3] | Potency [4] | Potency [6] | Potency [7] | Potency [8] | Potency [9]

CCCCC(CC)CN1CN(CC(CC)CCCC)CC(C)(N)C1 (stereo not drawn)
inactive: Potency [1] | Potency [2] | Potency [3] | Potency [4] | Potency [9]
active: Potency [6] 29.8 µM | Potency [8] 18.8 µM

Cl[Si](Cl)(c1ccccc1)c1ccccc1
inactive: Potency [1] | Potency [2] | Potency [3] | Potency [4] | Potency [6] | Potency [7] | Potency [8]

CCCCCc1ccc(Cl)cc1
inactive: Potency [1] | Potency [2] | Potency [3] | Potency [4] | Potency [5] | Potency [7] | Potency [8] | Potency [9] | Potency [10]

CCCCCCCCCCCCCC[N+](C)(C)Cc1ccccc1
inactive: Potency [2] | Potency [4]
active: Potency [3] 69.6 µM | Potency [6] 22.2 µM and 29.8 µM | Potency [8] 69.6 µM | Potency [9] 44.3 µM and 26.6 µM
inactive and 24.7 µM (active): Potency [1]
